This note sets out measurements from PubChem BioAssay (NCI).

Compounds without any hit were thinned out: in the full panel of roughly 83,000, 20% have a hit.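 Percent growth is the endpoint: 0 to 100 indicates growth inhibition (40 means 60% inhibition), 0 means no net growth, and negative values indicate cell death.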 Values without a mark were called inactive. Calls of active or inactive are those of the source. Rule for the calls: active = growth percent below 10; inactive = the rest.

Test systems include NCI-H23 lung; NCI-H226 lung; NCI-H322M lung; HOP-62 NSCLC; NCI-H460 lung; HOP-92 NSCLC; NCI-H522 lung; A549/ATCC NSCLC; 786-0 renal; COLO 205 colon; DU-145 prostate; K-562 leukemia; MALME-3M melanoma; MDA-MB-231 breast; RXF 393 renal; SF-268 CNS; SF-295 CNS; SF-539 CNS; UACC-257 melanoma; M14 melanoma.
What all share (experiment): NCI-60 one-dose screen, 48 h (100 = growth as untreated, 0 = no growth, -100 = all killed)
What all share (conditions): 10 µM unless noted

Regarding `CCCCCc1nc2c(c3c1CCCC3)CCCC2`, the growth is 73.4% in the test on NCI-H23 lung; 88.6% in the test on NCI-H226 lung; 78.3% in the test with NCI-H322M lung; 77.6% in the test on HOP-62 NSCLC; 83% in the test with NCI-H460 lung; 56.2% with HOP-92 NSCLC. In addition, the growth is 44.6% in the test on NCI-H522 lung; 72.6% in the test with A549/ATCC NSCLC; 85% in the test with 786-0 renal; 89.4% in the test with COLO 205 colon; 114% in the test on DU-145 prostate; 37.3% in the test on K-562 leukemia. The growth is 102% with MALME-3M melanoma; 104% with MDA-MB-231 breast; 80% in the test with RXF 393 renal; 105% with SF-268 CNS; 81.6% in the test on SF-295 CNS; 93.2% in the test with SF-539 CNS. The growth with UACC-257 melanoma was 82.5%; in the test on M14 melanoma, 103%.
As for `COc1cc(N2C(=O)c3nccnc3C2=O)cc(OC)c1OC`, the growth is 99.6% in the test on NCI-H23 lung; 114% in the test on NCI-H226 lung; 99.7% with NCI-H322M lung; 95.9% in the test with HOP-62 NSCLC; 111% with NCI-H460 lung; 89.9% in the test with HOP-92 NSCLC. Further, the growth in the test with NCI-H522 lung is 95.2%; with A549/ATCC NSCLC, 105%; with 786-0 renal, 97.1%; in the test with COLO 205 colon, 111%; with DU-145 prostate it was 115%; in the test on K-562 leukemia, 98.1%. Further, the growth in the test with MALME-3M melanoma is 96%; with MDA-MB-231 breast, 93.1%; in the test on RXF 393 renal, 126%; in the test on SF-268 CNS it was 111%; in the test with SF-295 CNS it was 110%; with SF-539 CNS, 119%. The growth in the test on UACC-257 melanoma was 105%; in the test with M14 melanoma, 91.8%.
For the molecule `N#CC1=C(/N=C/c2ccccc2)Oc2c(ccc3ccccc23)C1c1ccccc1` (stereo not given), the growth with NCI-H23 lung was 28.6%; in the test on NCI-H226 lung it was 52.9%; with NCI-H322M lung, 45.6%; with HOP-62 NSCLC, 21.1%; in the test on NCI-H460 lung, 11.6%; with HOP-92 NSCLC it was 50.4%. Moreover, the growth in the test with NCI-H522 lung was -4.7% (active); with A549/ATCC NSCLC it was 21%; with 786-0 renal, 23.2%; in the test with COLO 205 colon, -23.2% (active); with DU-145 prostate, 17.6%; with K-562 leukemia, 12.2%. Besides, the growth in the test on MALME-3M melanoma was 49.2%; with MDA-MB-231 breast it was 19%; with RXF 393 renal, 18%; in the test with SF-268 CNS, 30.8%; with SF-295 CNS, 3.77% (active); in the test with SF-539 CNS, 1.25% (active). Further, the growth in the test with UACC-257 melanoma is 53.6%; in the test on M14 melanoma it was 4.85% (active).
Regarding `CCc1ccccc1-n1c(N)c(C#N)c(-c2ccc(N(C)C)cc2)c(C#N)c1=O`, the growth in the test with NCI-H23 lung is 96.2%; in the test with NCI-H226 lung, 98.6%; with NCI-H322M lung, 86.3%; in the test on HOP-62 NSCLC, 106%; in the test with NCI-H460 lung, 96.4%; in the test on HOP-92 NSCLC, 68.3%. The growth was 93.7% with NCI-H522 lung; 98.9% in the test with A549/ATCC NSCLC; 93.9% in the test on 786-0 renal; 114% with COLO 205 colon; 103% in the test on DU-145 prostate; 89.3% in the test on K-562 leukemia. For the same molecule, the growth was 91% in the test on MALME-3M melanoma; 91.3% in the test on MDA-MB-231 breast; 89.6% with RXF 393 renal; 95.6% in the test on SF-268 CNS; 98.3% in the test with SF-295 CNS; 90.2% in the test on SF-539 CNS. In addition, the growth in the test with UACC-257 melanoma and with M14 melanoma was 101% throughout.
In the case of `N#Cc1c(N)nc2c(C#N)c(NC(=O)c3ccccc3)nn2c1-c1ccccc1`, the growth in the test with NCI-H23 lung is 87%; in the test with NCI-H226 lung it was 78%; in the test with NCI-H322M lung it was 94.7%; in the test with HOP-62 NSCLC, 90.7%; in the test on NCI-H460 lung it was 96.8%; with HOP-92 NSCLC, 82.5%. Further, the growth in the test with NCI-H522 lung is 86.5%; with A549/ATCC NSCLC, 92.6%; in the test with 786-0 renal, 102%; in the test on COLO 205 colon it was 103%; in the test on DU-145 prostate, 102%; with K-562 leukemia it was 73.1%. Further, the growth in the test with MALME-3M melanoma was 102%; with MDA-MB-231 breast, 84.3%; in the test with RXF 393 renal it was 83.5%; in the test on SF-268 CNS it was 86.2%; in the test with SF-295 CNS, 90%; in the test with SF-539 CNS it was 94.2%. Besides, the growth in the test with UACC-257 melanoma is 105%; in the test with M14 melanoma, 87.3%.
In the case of `O=C(NCCc1ccc(O)c(O)c1)C12CC3CC(CC(C3)C1)C2`, the growth with NCI-H23 lung was 84.9%; with NCI-H226 lung it was 93.7%; in the test on NCI-H322M lung, 114%; with HOP-62 NSCLC, 74.3%; with NCI-H460 lung, 110%; in the test on HOP-92 NSCLC, 65.5%. In addition, the growth was 9.83% (active) in the test with NCI-H522 lung; 105% in the test on A549/ATCC NSCLC; 87.9% in the test with 786-0 renal; 90% in the test on COLO 205 colon; 101% in the test with DU-145 prostate; 92.6% in the test with K-562 leukemia. Further, the growth with MALME-3M melanoma is 107%; with MDA-MB-231 breast, 85.5%; with RXF 393 renal, 101%; in the test with SF-268 CNS, 89.6%; with SF-295 CNS it was 128%; in the test with SF-539 CNS it was 80.4%. The growth with UACC-257 melanoma is 98.8%; in the test on M14 melanoma, 103%.
In the case of `Nc1ccc2c(c1)c(N)nn2C(=O)Nc1ccc(Cc2ccccc2)cc1`, the growth was 82.1% in the test on NCI-H23 lung; 72.5% in the test with NCI-H226 lung; 81.2% in the test with NCI-H322M lung; 82.7% with HOP-62 NSCLC; 44.5% in the test on NCI-H460 lung; 98.2% in the test on HOP-92 NSCLC. The growth was 88.3% with NCI-H522 lung; 52.3% in the test on A549/ATCC NSCLC; 84.3% with 786-0 renal; 107% in the test with COLO 205 colon; 79.3% in the test on DU-145 prostate; -5.66% (active) in the test with K-562 leukemia. The growth was 75.3% in the test with MALME-3M melanoma; 60.6% with MDA-MB-231 breast; 99.8% in the test on RXF 393 renal; 83.9% in the test with SF-268 CNS; 48% with SF-295 CNS; 73.6% in the test on SF-539 CNS. Moreover, the growth with UACC-257 melanoma was 79.1%; in the test on M14 melanoma, 46.8%.
In the case of `N#C/C(=C\c1ccc2c(c1)OCO2)n1nnc2cc(F)c(F)cc21`, the growth is 67.5% in the test with NCI-H23 lung; 69.5% in the test on NCI-H226 lung; 86.2% with NCI-H322M lung; 69.4% in the test on HOP-62 NSCLC; 77.5% in the test with NCI-H460 lung; 46.5% with HOP-92 NSCLC. In addition, the growth in the test with NCI-H522 lung is 18.3%; with A549/ATCC NSCLC, 79%; with 786-0 renal, 89.2%; with COLO 205 colon, 87.4%; in the test with DU-145 prostate it was 36.7%; with K-562 leukemia it was 18%. Also, the growth in the test with MALME-3M melanoma was 70.8%; with MDA-MB-231 breast it was 80.1%; in the test with RXF 393 renal, 32.3%; in the test with SF-268 CNS, 74.3%; in the test on SF-295 CNS, 102%; with SF-539 CNS, 84.5%. In addition, the growth was 75% with UACC-257 melanoma and 57% in the test on M14 melanoma.
